About 83,000 compounds went through this panel and 20% of them were active in at least one assay; those are over-represented in the sample as a whole.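 Values shown are percent growth following 48 h exposure of cells in 96-well plates to a single concentration of compound; below 10 was considered active.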 Unmarked numbers belong to inactive results. The source made the active and inactive calls.

Holding throughout (experiment): NCI-60 one-dose screen, 48 h (100 = growth as untreated, 0 = no growth, -100 = all killed)
Holding throughout (details): 10 µM unless noted

Assay [1] concerns HCT-15 colon.
Assay [2] relates to HT29 colon.
Assay [3] deals with SNB-75 CNS.
Assay [4] deals with SNB-19 CNS.
The test system of assay [5] is U251 CNS.
The subject of assay [6] is PC-3 prostate.
Assay [7] deals with SK-MEL-5 melanoma.
Assay [8] relates to UACC-62 melanoma.
Assay [9] has as its system LOX IMVI melanoma.
Assay [10] has as its system SK-MEL-28 melanoma.

As to `COc1ccc([C@@H]2[C@@H](O)C(=O)N2c2cc(OC)c(OC)c(OC)c2)cc1F`, the growth is 7.95% (active) in [1]; -31.9% (active) in [2]; 17.6% in assay [3]; 24.7% in assay [4]; 12.2% in assay [5]; 20.9% in assay [6]. Besides, the growth in assay [7] was -34% (active); in [8] it was 33.4%; in assay [9], -4.8% (active).

For `O=C(Nc1cccc(C(F)(F)F)c1)c1cc(-c2ccc(F)cc2F)ccc1O`, the growth in [1] is 8.57% (active); in [2], 74.1%; in [3], -0.914% (active); in assay [4], 11.4%; in [5] it was 10.4%; in assay [6] it was 7.15% (active). For the same compound, the growth in assay [7] is -66% (active); in assay [8], 2.01% (active); in assay [9], 0.316% (active).

For `CCOC(=O)c1c(NC(=O)c2ccccc2C(F)(F)F)sc2c1CCC(=O)C2`, the growth in assay [1] is 10.5%; in assay [2], 75.4%; in assay [3], 65.4%; in assay [4], 18.6%; in assay [5], 17.5%; in assay [6], 14.6%. Also, the growth in [7] was -50.3% (active); in assay [8], 13%; in [9], 3.5% (active); in assay [10], 80.1%.

Take `O=C1CCCc2nc(Nc3ccc(S(=O)(=O)Nc4ccc([N+](=O)[O-])cc4)cc3)ncc21`: the growth was 103% in [1]; 118% in assay [2]; 92.6% in assay [3]; 96.2% in assay [4]; 103% in assay [5]; 105% in assay [6]. In addition, the results for the growth in [7], in [8] and in assay [9] were 104%, 90.3% and 97.1%, respectively.

In the case of `COc1ccc(NCc2cn(-c3ccc(C(=O)O)cc3)nc2-c2cc(C(F)(F)F)cc(C(F)(F)F)c2)cc1`, the growth in assay [1] was 88.8%; in [2] it was 99.1%; in assay [3], 91.9%; in assay [4] it was 94.9%; in [5], 102%; in assay [6], 93%. Besides, the growth in [7] is 98.8%; in assay [8], 97.3%; in assay [9], 99.5%.

With `NC(N)=Nc1ccc(Nc2cccc(Nc3ccc(Cl)c(C(F)(F)F)c3)c2)cn1`, the growth in [1] is 68.4%; in assay [2], 29.8%; in assay [3], 45.6%; in [4], 4.1% (active); in assay [5], -43.2% (active); in assay [6], -24.9% (active). Besides, the growth was 34.5% in assay [7], 24.5% in assay [8] and 13.8% in [9].

`CCCn1cnc2c(c1=N)C(c1ccc(F)cc1)c1sc3c(C)cccc3c1O2` (stereo unspecified): the growth in [1] is 18.5%; in [2] it was 57%; in assay [3], -4.36% (active); in assay [4] it was 22.4%; in [5], 24.4%; in assay [6], 33.4%. Moreover, the growth in assay [7] is 24.8%; in assay [8], 27.7%; in assay [9], 28.8%.

With `COc1cc2nc(Cl)nc(Nc3cccc(C4=Nc5c(N)nc(N)nc5NC(c5ccc(Cl)cc5)C4)c3)c2cc1OC` (stereo unspecified), the growth was -7.82% (active) in [1]; 3.99% (active) in [2]; 89.9% in assay [3]; 12.8% in assay [4]; -52.4% (active) in [5]; 62.8% in assay [6]. Further, the growth is 70.6% in assay [7], 92% in [8] and -52.3% (active) in assay [9].

For the compound `COc1c(N2CC3CCCNC3C2)c(F)cc2c(=O)c(C(=O)N/N=C/c3ccc(N(C)C)cc3)cn(C3CC3)c12` (stereo unspecified), the growth in assay [1] was 16.4%; in assay [2] it was -12% (active); in [3], 100%; in assay [4] it was 78.3%; in assay [5] it was 49%; in assay [6], 60.4%. Also, the growth was 83.9% in assay [7], 100% in assay [8] and -22.6% (active) in assay [9].

For `O=C1Nc2ccccc2/C1=C/c1ccc(CO)n1-c1ccc(Cl)cc1`, the growth in [1] was 24%; in assay [2], 26.7%; in [3], 32.8%; in [4], 66.1%; in assay [5] it was 56.4%; in assay [6], 53.5%. In addition, the growth was 51.9% in [7], 33.9% in assay [8] and 43.5% in assay [9].

Regarding `CC[C@@H](CO)Nc1ccc2ncc(C#Cc3cncc(C(=O)Nc4ccc(CN5CCN(C)CC5)c(C(F)(F)F)c4)c3)n2n1`, the growth was -33.4% (active) in [1]; -51% (active) in assay [2]; -83.5% (active) in assay [3]; -20% (active) in assay [4]; -87.8% (active) in assay [5]; -21.1% (active) in assay [6]. Besides, the growth is -96.4% (active) in assay [7], -34.5% (active) in [8], -95.3% (active) in [9] and -43.4% (active) in assay [10].

For the compound `CCO/C=N/C1=C(C#N)C(c2ccc(OC)cc2)c2sc3c(C)cccc3c2O1` (stereo unspecified), the growth is 18.2% in [1]; 10% in assay [2]; 28.2% in [3]; 28.3% in assay [4]; 22.1% in [5]; 9.28% (active) in assay [6]. Moreover, the growth is 39.5% in [7], 17.3% in assay [8], 34.8% in [9] and 55.7% in assay [10].

Turning to `COc1ccc(-c2nn(-c3ccc(S(C)(=O)=O)cc3)cc2/C=N/O)cc1`, the growth was 103% in assay [1]; 106% in assay [2]; 127% in [3]; 105% in assay [4]; 106% in assay [5]; 102% in [6]. Further, the growth was 98.7% in assay [7], 96.6% in assay [8], 102% in assay [9] and 96.1% in assay [10].

For the compound `Cn1ccnc1C(=O)/C=C/c1ccc(CNC(=O)c2ccc(S(F)(F)(F)(F)F)cc2)cc1`, the growth is -5.91% (active) in [1]; 10.4% in assay [2]; 57.6% in assay [3]; 3.58% (active) in [4]; 8.6% (active) in assay [5]; 26.4% in assay [6]. Besides, the growth in [7] is 61.3%; in [8], 31.2%; in assay [9], -80.3% (active); in assay [10], 82.4%.
